In PubChem BioAssay (Tox21):
Several values for one entry are separate records, joined by “and”; a condition that tells them apart may be missing. Equal values may be shown once. Results filed as inconclusive are left out. Where a call stands in place of a potency, no number is given. More than one record can exist for a structure, and the calls need not agree. Activity calls are given as the source filed them. Unless noted, the call rests on the fitted dose curve; in most records, active means well fitted curve in the direction sought with a large enough effect in the repeat runs; inconclusive means weak or mixed curves; inactive means no such curve, though single readings can be large; an effect the other way counts as inactive or inconclusive.

Legend:
[1] = qHTS assay to identify small molecule agonists of the TGF-beta/Smad signaling pathway - cell viability counter screen (AID 1346829); further: top concentration of the series differs between compounds; nearly all actives have a fitted effect of over 45% in size
Method in brief: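 In parallel with the Smad reporter read, viability of HEK 293T cells stably carrying SBE-bla is quantified by ATP luminescence following 5 hr compound treatment.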

[2] = qHTS assay to identify small molecule agonists of the TGF-beta/Smad signaling pathway (AID 1346859; active means well fitted activation curve with a large enough effect in the signal ratio in the repeat runs, not every such curve was filed as active; the % refers to the signal ratio; further: potency means the concentration at half of the fitted maximal effect; on activation: series mostly up to about 77 µM)
Method in brief: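 Dual-wavelength fluorescence (460/530 nm emission) quantified beta-lactamase expression under the Smad binding element in HEK 293T cells following 5 hr compound treatment at 37 C.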

[3] = biological target: Thyrotropin-releasing hormone receptor (Homo sapiens) (UniProt P34981); assay: qHTS assay to identify small molecule antagonists of the thyrotropin-releasing hormone receptor (TRHR) signaling pathway (AID 1346877; active means well fitted inhibition curve with a large enough effect in the repeat runs, not every such curve was filed as active; further: series mostly up to about 51 µM)
Method in brief: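 Overnight-plated (18 h, 37 °C) HEK293 cells expressing TRHR were dye-loaded 2 h, treated with compound, then stimulated with TRH at 1 nM final. Fluorescence intensity was captured every second for 3 min.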

[4] = biological target: Thyrotropin-releasing hormone receptor (Homo sapiens) (UniProt P34981); assay: qHTS assay to identify small molecule agonists of the thyrotropin-releasing hormone receptor (TRHR) signaling pathway (AID 1346891; calls by dose curve;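 further: HEK293 cells expressing TRHR with calcium dye readout; series mostly up to about 58 µM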)
Method in brief: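 Kinetic fluorescence (3 min, 1 s intervals) reported intracellular calcium after compound transfer onto TRHR-Hek293 cells pre-loaded with dye for 2 h at 37 °C.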

[5] = Human pregnane X receptor (PXR) small molecule agonists, qHTS cell viability counter screen (AID 1346977); further: nearly all actives have a fitted effect of over 50% in size
Method in brief: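 HepG2 cells stably carrying the PXR-Luc reporter are cultured with 5% charcoal-stripped FBS and treated with compounds for 24hr. CellTiter-Fluor is added at 23hr and fluorescence is read after 1hr.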

[6] = Caspase-3/7 induction in HepG2 cells by small molecules, qHTS assay (AID 1346978); further: nearly all actives have a fitted effect of over 15% in size
Method in brief: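 Caspase-3/7 induction was measured by Caspase-Glo 3/7 luminescence (30 min, room temperature) after a 17 hr compound exposure of wild-type HepG2 cells seeded at 2,000 per well and pre-incubated 5 hr.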

[7] = Caspase-3/7 induction in CHO-K1 cells by small molecules, qHTS cell viability counter screen (AID 1346979); further: nearly all actives have a fitted effect of over 35% in size
Method in brief: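 Seeding: 1,500 CHO-K1 cells/well. Rest: 5hr, 37C. Treatment: compounds in DMSO, 16hr. Read: CellTiter-Fluor, 1hr, fluorescence.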

[8] = Caspase-3/7 induction in CHO-K1 cells by small molecules, qHTS assay (AID 1346980); further: nearly all actives have a fitted effect of over 15% in size
Method in brief: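 Luminescent Caspase-Glo 3/7 read (30min, room temperature) quantified apoptosis induction. Cells were wild-type CHO-K1, treated with compound for 17hr at 37 C and 5% CO2.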

[9] = Caspase-3/7 induction in HepG2 cells by small molecules, qHTS cell viability counter screen (AID 1346981); further: series mostly up to about 92 µM; nearly all actives have a fitted effect of over 30% in size
Method in brief: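 Treatment of HepG2 cells with DMSO-delivered compounds ran 16 hr at 37 C following a 5-hr pre-incubation of 2,000 cells/well. CellTiter-Fluor fluorescence, read after 1 hr, served as the viability measure in a qHTS format.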

[10] = biological target: Nuclear receptor subfamily 1 group I member 2 (Homo sapiens) (UniProt O75469); assay: Human pregnane X receptor (PXR) small molecule agonists, qHTS assay (AID 1346982); further: nearly all actives have a fitted effect of over 35% in size; further: potency means the concentration at half of the fitted maximal effect
Method in brief: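 Stable HepG2 line reporting PXR-mediated CYP3A4 expression via luciferase. Treatment: 24 hr with compounds in DMSO at 37 C. Detection: ONE-Glo luminescence.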

[11] = biological target: Acetylcholinesterase (Homo sapiens) (UniProt P22303); assay: Acetylcholinesterase (AChE) small molecule antagonists: colormetric cell-based qHTS assay (AID 1347395; calls by dose curve; further: nearly all actives have a fitted effect of over 30% in size; further: potency means the concentration at half of the fitted maximal effect)
Method in brief: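 Quantitative HTS in attached SH-SY5Y cells: 30 min compound exposure, then 90 min with acetylthiocholine and DTNB at 37 C; colour from thiocholine reports AChE activity.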

[12] = biological target: Acetylcholinesterase (Homo sapiens) (UniProt P22303); assay: Acetylcholinesterase (AChE) small molecule antagonists: fluorescence cell-based qHTS assay (AID 1347398; calls by dose curve; further: nearly all actives have a fitted effect of over 50% in size); details: Potency: AChE activity
Method in brief: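 Cellular AChE activity read as thiocholine from acetylthiocholine hydrolysis, detected by Thiolite Green fluorescence at 490/520 nm after 40 min at room temperature. Compounds were pre-incubated 30 min at 37 C on adherent SH-SY5Y cells.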

[13] = biological target: Acetylcholinesterase (Homo sapiens) (UniProt P22303); assay: Acetylcholinesterase (AChE) small molecule antagonists: enzyme-based qHTS assay with human liver microsomes (AID 1347399; calls by dose curve; further: nearly all actives have a fitted effect of over 60% in size); details: Potency: qHTS inhibition
Method in brief: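 Recombinant human AChE (50 mU/mL in the enzyme mix) and human liver microsomes (0.25 mg/mL final) were preincubated with compound and NADPH (0.25 mg/mL final) for 30 min at 37 C. Acetylthiocholine/DTNB was then added; thiocholine was read colorimetrically after 10 min at room temperature.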

[14] = biological target: Cytochrome P450 2D6 (Homo sapiens) (UniProt P10635); assay: Cytochrome P450 Family 2 Subfamily D Member 6 (CYP2D6) small molecule antagonists: luciferase reporter qHTS assay (AID 1671196); further: nearly all actives have a fitted effect of over 50% in size; further: potency means the concentration at half of the fitted maximal effect
Method in brief: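 Chemicals tested for interference with CYP2D6 activity; proluciferin substrate, NADPH regeneration, 1 h at room temperature, luminescent detection.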

[15] = biological target: Cytochrome P450 2C19 (Homo sapiens) (UniProt P33261); assay: Cytochrome P450 Family 2 Subfamily C Member 19 (CYP2C19) small molecule antagonists: luciferase reporter qHTS assay (AID 1671197); further: nearly all actives have a fitted effect of over 65% in size; further: potency means the concentration at half of the fitted maximal effect
Method in brief: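 Compounds were tested on CYP2C19 activity via proluciferin conversion to luciferin. The 37C, 1 h reaction followed NADPH addition; detection reagent stopped it.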

[16] = biological target: Acetylcholinesterase (Homo sapiens) (UniProt P22303); assay: Acetylcholinesterase (AChE) small molecule antagonists: enzyme-based qHTS assay (AID 1347397; calls by dose curve; further: nearly all actives have a fitted effect of over 55% in size); details: Potency: AChE enzyme activity inhibition
Method in brief: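 Colorimetric DTNB readout of acetylthiocholine hydrolysis, 10 min at room temperature, after 30 min room-temperature exposure of 50 mU/mL recombinant human enzyme to compound; DMSO vehicle control.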

[17] = biological target: Cytochrome P450 2C9 (Homo sapiens) (UniProt P11712); assay: Cytochrome P450 Family 2 Subfamily C Member 9 (CYP2C9) small molecule antagonists: luciferase reporter qHTS assay (AID 1671198); further: nearly all actives have a fitted effect of over 50% in size; further: potency means the concentration at half of the fitted maximal effect
Method in brief: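 Enzyme-substrate mix preincubated with compound 10 min at room temperature; reaction started with NADPH regeneration solution, 1 h 37C. Luminescent luciferin product read after 20 min detection reagent.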

[18] = biological target: Nuclear receptor subfamily 1 group I member 2 (Rattus norvegicus) (UniProt Q9R1A7); assay: Rat pregnane X receptor (rPXR) activation by small molecules, qHTS assay (AID 1346983); details: rPXR luciferase reporter cells, One-Glo luminescence, 24 h; stronger effect = higher value; further: nearly all actives have a fitted effect of over 20% in size
Method in brief: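 Luminescent readout (One-Glo luciferase, 30 min room temperature) followed 24 hr compound treatment at 37 C of rPXR cells plated 2,000 per well and preincubated 5hr; qHTS format with compounds delivered in DMSO.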

[19] = biological target: Nuclear receptor subfamily 1 group I member 2 (Homo sapiens) (UniProt O75469); assay: CYP3A4 induction through human pregnane X receptor (PXR) by small molecules, qHTS assay (AID 1346984); further: nearly all actives have a fitted effect of over 40% in size
Method in brief: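 After 24 h at 37C with compound, DPX-2 cells (HepG2, co-transfected PXR response element and CYP3A4 promoter-luciferase) got 3uM final P450-Glo Luciferin-IPA for 3 h; One-Glo luminescence followed.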

[20] = biological target: Nuclear receptor subfamily 1 group I member 2 (Homo sapiens) (UniProt O75469); assay: Human pregnane X receptor (PXR) activation by small molecules, qHTS assay (AID 1346985); further: nearly all actives have a fitted effect of over 40% in size
Method in brief: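 DPX-2 cells (HepG2 co-transfected with a PXR response element and a CYP3A4-promoter luciferase construct) were seeded at 2,000 per well, rested 5 hr at 37C, then exposed to DMSO-dissolved compounds for 24 hr. Activation was read as luciferase luminescence.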

Sequence of Nuclear receptor subfamily 1 group I member 2 (Rattus norvegicus) (Q9R1A7 whole entry, looked up): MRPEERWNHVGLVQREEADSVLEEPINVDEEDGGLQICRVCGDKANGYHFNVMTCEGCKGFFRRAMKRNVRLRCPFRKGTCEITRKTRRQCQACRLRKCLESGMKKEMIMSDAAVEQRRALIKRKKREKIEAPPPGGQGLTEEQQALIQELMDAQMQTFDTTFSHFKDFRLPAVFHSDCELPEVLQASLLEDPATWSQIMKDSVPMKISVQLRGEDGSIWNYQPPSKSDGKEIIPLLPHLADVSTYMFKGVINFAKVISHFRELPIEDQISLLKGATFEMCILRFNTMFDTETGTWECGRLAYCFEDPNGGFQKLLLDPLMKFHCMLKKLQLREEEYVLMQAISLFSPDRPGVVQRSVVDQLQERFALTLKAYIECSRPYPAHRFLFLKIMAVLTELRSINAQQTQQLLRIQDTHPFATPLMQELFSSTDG
Sequence of Thyrotropin-releasing hormone receptor (Homo sapiens) (P34981 whole entry, looked up): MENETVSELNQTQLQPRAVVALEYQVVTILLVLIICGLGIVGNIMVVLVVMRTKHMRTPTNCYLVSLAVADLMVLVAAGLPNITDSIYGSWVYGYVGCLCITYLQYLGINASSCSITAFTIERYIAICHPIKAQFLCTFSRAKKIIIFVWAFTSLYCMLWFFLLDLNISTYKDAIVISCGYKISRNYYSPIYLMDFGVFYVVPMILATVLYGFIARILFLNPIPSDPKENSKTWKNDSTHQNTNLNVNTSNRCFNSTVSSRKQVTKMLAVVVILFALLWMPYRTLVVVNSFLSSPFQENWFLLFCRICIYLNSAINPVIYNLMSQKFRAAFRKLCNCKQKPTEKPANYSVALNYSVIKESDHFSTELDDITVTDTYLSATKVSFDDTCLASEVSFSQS
Sequence of Acetylcholinesterase (Homo sapiens) (P22303 whole entry, looked up): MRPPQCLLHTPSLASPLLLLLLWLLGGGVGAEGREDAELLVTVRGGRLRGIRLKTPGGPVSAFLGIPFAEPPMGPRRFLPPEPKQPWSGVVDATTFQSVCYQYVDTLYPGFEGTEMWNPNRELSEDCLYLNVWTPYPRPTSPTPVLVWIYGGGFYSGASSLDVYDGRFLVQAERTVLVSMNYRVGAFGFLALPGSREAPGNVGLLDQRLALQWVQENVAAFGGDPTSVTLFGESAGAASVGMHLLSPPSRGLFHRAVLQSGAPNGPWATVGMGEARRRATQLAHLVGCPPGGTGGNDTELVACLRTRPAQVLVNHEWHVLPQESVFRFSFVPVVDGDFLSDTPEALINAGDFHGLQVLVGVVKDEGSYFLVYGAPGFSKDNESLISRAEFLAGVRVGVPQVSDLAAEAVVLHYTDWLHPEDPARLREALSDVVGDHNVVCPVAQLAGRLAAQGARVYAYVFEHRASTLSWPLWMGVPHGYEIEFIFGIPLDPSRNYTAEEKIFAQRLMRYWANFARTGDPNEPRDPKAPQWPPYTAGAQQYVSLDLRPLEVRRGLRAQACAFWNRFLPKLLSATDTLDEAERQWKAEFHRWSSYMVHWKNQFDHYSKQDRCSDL
Sequence of Cytochrome P450 2C9 (Homo sapiens) (P11712 whole entry, looked up): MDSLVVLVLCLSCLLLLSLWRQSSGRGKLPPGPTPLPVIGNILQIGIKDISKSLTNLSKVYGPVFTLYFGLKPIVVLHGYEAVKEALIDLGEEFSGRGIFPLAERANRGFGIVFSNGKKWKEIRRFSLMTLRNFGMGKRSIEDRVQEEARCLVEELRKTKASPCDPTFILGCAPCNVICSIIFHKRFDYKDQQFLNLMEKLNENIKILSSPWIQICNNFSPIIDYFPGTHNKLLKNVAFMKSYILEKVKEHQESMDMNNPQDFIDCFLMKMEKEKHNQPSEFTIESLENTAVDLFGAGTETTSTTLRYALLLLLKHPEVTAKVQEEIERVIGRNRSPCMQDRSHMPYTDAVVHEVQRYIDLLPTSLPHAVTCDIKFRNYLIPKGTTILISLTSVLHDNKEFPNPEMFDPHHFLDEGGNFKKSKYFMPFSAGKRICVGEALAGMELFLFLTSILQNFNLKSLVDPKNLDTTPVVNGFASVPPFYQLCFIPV
Sequence of Cytochrome P450 2C19 (Homo sapiens) (P33261 whole entry, looked up): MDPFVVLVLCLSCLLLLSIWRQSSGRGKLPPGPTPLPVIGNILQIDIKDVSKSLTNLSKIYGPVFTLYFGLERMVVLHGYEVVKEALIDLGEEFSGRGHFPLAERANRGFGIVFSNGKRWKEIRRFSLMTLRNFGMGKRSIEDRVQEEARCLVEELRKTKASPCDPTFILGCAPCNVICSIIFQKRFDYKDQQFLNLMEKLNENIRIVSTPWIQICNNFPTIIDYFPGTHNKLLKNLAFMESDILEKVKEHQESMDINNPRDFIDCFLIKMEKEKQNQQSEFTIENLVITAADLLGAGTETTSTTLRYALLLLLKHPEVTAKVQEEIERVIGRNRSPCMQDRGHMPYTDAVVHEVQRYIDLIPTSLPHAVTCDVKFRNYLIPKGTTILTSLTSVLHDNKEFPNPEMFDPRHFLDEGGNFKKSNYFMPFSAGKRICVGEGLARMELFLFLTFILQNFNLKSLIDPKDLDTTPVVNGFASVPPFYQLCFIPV
Sequence of Cytochrome P450 2D6 (Homo sapiens) (P10635 whole entry, looked up): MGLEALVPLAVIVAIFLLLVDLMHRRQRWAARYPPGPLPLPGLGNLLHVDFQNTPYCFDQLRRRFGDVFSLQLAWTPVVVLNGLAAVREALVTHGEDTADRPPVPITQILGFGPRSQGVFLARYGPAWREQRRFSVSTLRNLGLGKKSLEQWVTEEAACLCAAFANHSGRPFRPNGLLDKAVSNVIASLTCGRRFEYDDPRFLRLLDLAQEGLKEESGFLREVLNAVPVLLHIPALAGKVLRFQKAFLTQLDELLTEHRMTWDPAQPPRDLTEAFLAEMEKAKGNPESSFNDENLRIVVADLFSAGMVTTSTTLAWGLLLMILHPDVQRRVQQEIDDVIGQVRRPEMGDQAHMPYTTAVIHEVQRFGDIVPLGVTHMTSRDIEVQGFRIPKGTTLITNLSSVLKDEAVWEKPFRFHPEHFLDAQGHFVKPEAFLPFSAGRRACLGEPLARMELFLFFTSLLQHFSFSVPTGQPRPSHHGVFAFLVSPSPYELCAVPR
Sequence of Nuclear receptor subfamily 1 group I member 2 (Homo sapiens) (O75469 whole entry, looked up): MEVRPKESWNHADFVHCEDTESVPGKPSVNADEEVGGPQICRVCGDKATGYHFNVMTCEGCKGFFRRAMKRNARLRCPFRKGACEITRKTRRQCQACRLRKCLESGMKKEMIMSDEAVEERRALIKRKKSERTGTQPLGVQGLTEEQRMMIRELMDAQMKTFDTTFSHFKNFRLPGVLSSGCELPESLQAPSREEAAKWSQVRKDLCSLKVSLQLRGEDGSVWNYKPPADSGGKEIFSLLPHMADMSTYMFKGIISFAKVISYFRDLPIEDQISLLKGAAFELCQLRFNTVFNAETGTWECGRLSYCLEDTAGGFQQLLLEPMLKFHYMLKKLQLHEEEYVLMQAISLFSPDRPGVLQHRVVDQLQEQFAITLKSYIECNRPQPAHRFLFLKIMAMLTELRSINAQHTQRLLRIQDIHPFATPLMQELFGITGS

Compound | outcome [1] | Potency [2] | outcome [3] | Potency [4] | Potency [5] | outcome [6] | Potency [7] | outcome [8] | Potency [9] | Potency [10] | Potency [11] | Potency [12] | Potency [13] | Potency [14] | Potency [15] | Potency [16] | Potency [17] | max activation [18] | outcome [19] | Potency [20]
NCCc1ccc(O)cc1 | inactive | inactive | inactive | inactive | inactive | inactive | inactive | inactive | inactive | inactive | 62.8 µM (active) and inactive | inactive | inactive | 25 µM (active) and 7.76 µM (active) | 49.9 µM (active) and inactive |  |  |  |  | 
Cc1ccccc1O | inactive | inactive | inactive | inactive | inactive | inactive | inactive | inactive | inactive | inactive | inactive | inactive | inactive | inactive | inactive | inactive | inactive |  |  | 
O=[N+]([O-])c1ccc([As](=O)(O)O)cc1 | inactive | inactive | inactive | inactive | inactive | inactive | inactive | inactive | inactive | inactive | inactive | inactive | inactive | inactive | inactive | inactive | inactive | -0.802% (inactive) | inactive | inactive
C#CC(C)(C)NC(=O)c1cc(Cl)cc(Cl)c1 | inactive | inactive | inactive | inactive | inactive | inactive | inactive | inactive | inactive | 49 µM (active) and 30.6 µM (active) | inactive | inactive | inactive | inactive | 8.04 µM (active) and 39.9 µM (active) | inactive | 71.7 µM (active) and inactive |  |  | 
OC(O)C(Cl)(Cl)Cl | inactive | inactive | inactive | inactive | inactive | inactive | inactive | inactive | inactive | inactive |  |  |  |  | inactive |  |  | -1.41% (inactive) | inactive | inactive
CCN(CC)CCO | inactive | inactive | inactive | inactive | inactive | inactive | inactive | inactive | inactive | inactive | inactive | inactive | inactive |  | inactive | inactive | inactive |  |  | 
Cc1cc(Cl)ccc1O | inactive | inactive | inactive | inactive | inactive | inactive | inactive | inactive | inactive | inactive | inactive | inactive | inactive |  |  | inactive |  |  |  | 
CCNc1nc(NC(C)(C)C)nc(SC)n1 | inactive | inactive | inactive | inactive | inactive | inactive | inactive | inactive | inactive | 30.2 µM (active) and 48.6 µM (active) | inactive | inactive | inactive |  | 17.6 µM (active) and 39.9 µM (active) |  |  |  |  | 
Cc1ccc([N+](=O)[O-])cc1C | inactive | inactive | inactive | inactive | inactive | inactive | inactive | inactive | inactive | inactive | inactive | inactive | inactive | inactive | inactive |  | inactive |  |  | 
CC1OC(C)OC(C)O1 (centres undefined) | inactive | inactive |  |  | inactive | inactive | inactive | inactive | inactive | inactive | inactive | inactive | inactive | inactive | inactive | inactive | inactive | -1.58% (inactive) and 0.0541% (inactive) | inactive | inactive
CCCCOC(=O)c1ccccc1C(=O)OCCCC | inactive | inactive |  |  | inactive | inactive | inactive | inactive | inactive | inactive | inactive | inactive | inactive | inactive | 5.64 µM (active) and 3.99 µM (active) | inactive | 35.6 µM (active) |  |  | 
CCCCCCCCCl | inactive | inactive | inactive | inactive | inactive | inactive | inactive | inactive | inactive | 63.1 µM (active) and inactive | inactive | inactive | inactive | inactive | inactive |  | inactive |  |  | 
O=C1CCCN1 | inactive | 55.5 µM (active) and inactive |  |  | inactive | inactive | inactive | inactive | inactive | 69.3 µM (active) and inactive | inactive | inactive | inactive |  | 8.05 µM (active) and inactive | inactive | inactive |  |  | 
c1ccc(OP(Oc2ccccc2)Oc2ccccc2)cc1 |  | inactive | inactive | inactive | inactive | inactive | inactive | inactive | inactive | inactive | inactive | inactive | inactive | inactive |  | inactive |  |  |  | 
CCC12COCN1COC2 | inactive | inactive |  |  | inactive | inactive | inactive | inactive | inactive | inactive | inactive | inactive | inactive | inactive | 35.6 µM (active) |  | inactive |  |  | 
